Source: PubChem BioAssay
“And” between values parts separate entries of the source, which are not always exact repeats. Equal values may be shown once. Inconclusive results are not listed. The source made the active and inactive calls.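 The calls were made as follows, unless noted: active = compounds killing one labelled cell type while sparing the other, by normalised counts and ratio limits, not self-fluorescent; inactive = the rest.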

What was measured:
[1] = stimulators of insulin release from INS-1E, primary screen, cell-based, 5 mM glucose, NPC library (AID 1117329;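 active = compound raises insulin release from rat beta cells at 5 mM glucose, no numeric limit stated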); details: rat INS-1E insulin secretion, at 10 µM, stronger effect = higher value
[2] = growth inhibition of GSK3B-pretreated HCT116 cells – cell-based, CellTiter-Glo, 0.2 to 20 µM (AID 1117336;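 active = compounds lowering colon cancer cell viability after pretreatment blocking the GSK3B kinase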); details: HCT116 viability after GSK3B inhibitor, at 20 µM, stronger effect = higher value
[3] = inhibition of endothelial tube formation, primary screen, imaging, VEGF stimulated, CD31 staining, tube area, NPC library (AID 1117340;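 active = compound that reduces growth-factor-driven endothelial tube area in a mixed cell culture, no cutoff stated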); details: VEGF-stimulated ADSC/ECFC co-culture, at 10 µM, stronger effect = higher value
[4] = GLP1 release stimulators, primary, NCI-H716, NPC library (AID 1117341;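 active = compound raises GLP1 secretion from the human gut endocrine cells, with no numeric limit stated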); details: NCI-H716 cells, at 10 µM, stronger effect = higher value
[5] = HCT116 colon cancer cell growth inhibition, primary screen, CellTiter-Glo luminescence, NPC library (AID 1117342;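 active = compounds that lower survival of HCT116 colon cancer cells in the luminescence readout, no numeric limit stated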); details: at 20 µM (top of the series)
[6] = reduced SW480 viability measured with CellTiter-Glo, NPC library, primary (AID 1117343;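 active = compounds that lower viability of the colon cancer cells in the luminescence readout, with no numeric limit stated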); details: CellTiter-Glo luminescence; at 20 µM (top of the series)
[7] = NPC library primary testing for decreased DLD-1 cell viability via CellTiter-Glo (AID 1117346;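 active = compounds that lower survival of DLD-1 colon cancer cells in the luminescence readout, no cutoff given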); details: DLD-1 viability, CellTiter-Glo luminescence; at 20 µM (top of the series)
[8] = viability loss in pontine glioma line – cell-based, SU-DIPG-XVII, MIPE5.0, CellTiter-Glo, qHTS, dose response (AID 1347060; cut-off not given, nearly all actives have AC50 up to about 26 µM;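 as to AC50: cells exposed to compound for 48 hours before viability readout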); details: CellTiter-Glo ATP luminescence
[9] = viability loss in pontine glioma line – cell-based, SU-DIPG-XIII, MIPE4.0, CellTiter-Glo, qHTS, dose response (AID 1347061; cut-off not given, nearly all actives have AC50 up to about 37 µM;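 also: cells exposed to compound for 48 hours before readout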); details: CellTiter-Glo ATP luminescence
[10] = viability loss in pontine glioma line – cell-based, JHH-DIPG-1, MIPE4.0, CellTiter-Glo, qHTS, dose response (AID 1347062; cut-off not given, nearly all actives have AC50 up to about 27 µM); details: JHH-DIPG-1 viability, CellTiter-Glo ATP luminescence
[11] = viability loss in pontine glioma line – cell-based, SU-DIPG-IV, MIPE4.0, CellTiter-Glo, qHTS, dose response (AID 1347063; cut-off not given, nearly all actives have AC50 up to about 30 µM;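 also: compound exposure lasted 48 hours before the viability readout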); details: CellTiter-Glo ATP luminescence
[12] = EMT-state selective cytotoxicity in co-culture – imaging, PC-3E GFP, TEM4-18 mCherry, primary screen (AID 1345086); details: PC-3E GFP / TEM4-18 mCherry co-culture, imaging cell counts, at 1 µM; for red/green cell ratio (normalised): actives lie on both sides, counts scaled to control wells, 1 = unselective;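 as to all read-outs here: cells exposed to compound for 72 h before imaging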;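 as to red/green cell ratio (normalised): normalised mesenchymal count divided by normalised epithelial count so high means epithelial killing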
[13] = viability loss in pontine glioma line – cell-based, SU-DIPG-XIII, MIPE5.0, CellTiter-Glo, qHTS, dose response (AID 1347064; cut-off not given, nearly all actives have AC50 up to about 23 µM;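 as to AC50: cells exposed to compound for 48 hours before the viability read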); details: CellTiter-Glo ATP luminescence
[14] = tested on: Aerobactin synthetase IucA (Klebsiella pneumoniae); test: inhibition of K. pneumoniae IucA enzyme – biochemical, Tocris library, absorbance (AID 1345561; call rule not given here;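 also: 100% = enzyme without compound and 0% = no enzyme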); details: purified IucA enzyme assay, absorbance (OD) read-out; stronger effect = lower value;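 tested at 8 µM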
[15] = measured here: epithelial PC-3E GFP cell survival
[16] = measured here: mesenchymal TEM4-18 mCherry cell survival

| SMILES | insulin secretion stimulation [1] | viability decrease [2] | tube area decrease [3] | GLP1 secretion stimulation [4] | inhibition of viability [5] | viability decrease (inhibition) [6] | viability decrease (inhibition) [7] | outcome [8] | outcome [9] | outcome [10] | outcome [11] | red/green cell ratio (normalised) [12] | normalised cell number [12, 15] | normalised cell number [12, 16] | outcome [13] | AC50 [8] | AC50 [11] | AC50 [13] | remaining activity [14] | AC50 [9] |
| --- | --- | --- | --- | --- | --- | --- | --- | --- | --- | --- | --- | --- | --- | --- | --- | --- | --- | --- | --- | --- |
| CC(=O)O[C@H]1C[C@@H]2CC[C@@H]3[C@H](CC[C@@]4(C)[C@H]3C[C@H]([N+]3(C)CCCCC3)[C@@H]4OC(C)=O)[C@@]2(C)C[C@@H]1N1CCCCC1 | 0.6% (inactive) | -4.1% (inactive) | 4.6% (inactive) | 13.2% (inactive) | 3.2% (inactive) | -6.9% (inactive) | -7.1% (inactive) | inactive | inactive | inactive | inactive |  |  |  |  |  |  |  |  |  |
| COc1cc2c(N3CCN(C(=O)Nc4ccc(OC(C)C)cc4)CC3)ncnc2cc1OCCCN1CCCCC1 | 7% (inactive) | 75.1% (active) | 11% (inactive) | 11.5% (inactive) | 93.9% (active) | 38.5% (inactive) | 10.1% (inactive) | inactive | inactive |  |  | 1.13 (inactive) | 1.09 | 1.23 | inactive |  |  |  |  |  |
| CCCCN(CCCC)CCC(O)c1cc2c(Cl)cc(Cl)cc2c2cc(C(F)(F)F)ccc12 (configuration not stated) | 0.4% (inactive) | 99.2% (active) | 96.1% (active) | -0.7% (inactive) | 105% (active) | 131% (active) | 100% (active) |  | inactive |  |  | 1.18 (inactive) | 1.03 | 1.22 |  | 26.3 µM (active) | 20.9 µM (active) | 16.6 µM (active) |  |  |
| CN1CCN2c3ccccc3Cc3ccccc3C2C1 (configuration not stated) | 43.4% (active) | 6.5% (inactive) | 26.3% (inactive) | 3.1% (inactive) | 20.5% (inactive) | 76% (active) | 6.6% (inactive) |  | inactive | inactive | inactive | 1.03 (inactive) | 1.24 | 1.28 |  |  |  |  | 115% (inactive) |  |
| NCCS(=O)(=O)O | 2.6% (inactive) | -1.3% (inactive) | -12% (inactive) | 0.3% (inactive) | -12.3% (inactive) | -4.6% (inactive) | -1.5% (inactive) | inactive | inactive | inactive | inactive | 0.92 (inactive) and 0.87 (inactive) | 1.27 and 1.13 | 1.17 and 0.99 |  |  |  |  |  |  |
| CCCCNc1c(C(=O)OCC)c(C)nc2c1cnn2CC | 6.8% (inactive) | 93.3% (active) | 10.7% (inactive) | 3.7% (inactive) | 94.4% (active) | 124% (active) | 78.4% (active) |  |  |  |  | 1.16 (inactive) | 0.85 | 0.98 |  |  |  |  | 94.8% (inactive) |  |
| CCCCCN(C)CCC(O)(P(=O)(O)O)P(=O)(O)O | 7.6% (inactive) | 1.9% (inactive) | -11.9% (inactive) | -0.5% (inactive) | 9% (inactive) | 17.5% (inactive) | 15.6% (inactive) | inactive | inactive | inactive | inactive | 1.14 (inactive) | 0.86 | 0.98 | inactive |  |  |  |  |  |
| CN1CCN(c2cc3c(cc2F)c(=O)c(C(=O)O)cn3-c2ccc(F)cc2)CC1 | -1.1% (inactive) | 9.9% (inactive) | -7.2% (inactive) | 0.1% (inactive) | 17.4% (inactive) | -0.8% (inactive) | 2.2% (inactive) |  |  |  |  | 1.21 (inactive) and 1.18 (inactive) | 0.99 and 0.72 | 1.2 and 0.85 |  |  |  |  |  |  |
| O=P(O)(O)C(O)(Cc1cccnc1)P(=O)(O)O | -1.8% (inactive) | 5.7% (inactive) | 18.1% (inactive) | 0.1% (inactive) | 5.33% (inactive) | -18.5% (inactive) | -4.9% (inactive) | inactive | inactive | inactive |  | 0.63 (inactive) | 1.37 | 0.87 | inactive |  |  |  |  |  |
| NC(N)=NC(=O)Cc1c(Cl)cccc1Cl | -2.2% (inactive) | 16.7% (inactive) | 11.5% (inactive) | -3% (inactive) | 68.9% (active) | 34.1% (inactive) | 29% (inactive) |  |  |  |  | 0.93 (inactive) | 1.04 | 0.96 |  |  |  |  | 114% (inactive) |  |
| CC1=C(C)C(=O)C(C(CCCCCC(=O)O)c2ccccc2)=C(C)C1=O (configuration not stated) | -0.1% (inactive) | 20.4% (inactive) | -6.8% (inactive) | 4% (inactive) | -4.2% (inactive) | -12.9% (inactive) | -13.3% (inactive) | inactive | inactive | inactive | inactive | 1.03 (inactive) | 1.04 | 1.08 |  |  |  |  |  |  |
| O=NN(CCCl)C(=O)NC1CCCCC1 | -0.3% (inactive) | 11.8% (inactive) | 56.7% (active) | -0.1% (inactive) | -0.2% (inactive) | 57.8% (active) | 3.5% (inactive) | inactive | inactive | inactive |  | 1.11 (inactive) | 1.04 | 1.15 | inactive |  |  |  |  |  |
| Cc1cnc(C(=O)O)c[n+]1[O-] | 3.6% (inactive) | -16.5% (inactive) | 9.6% (inactive) | -4.7% (inactive) | 3% (inactive) | 14.8% (inactive) | -0.8% (inactive) | inactive | inactive | inactive | inactive | 0.76 (inactive) | 1.32 | 1 | inactive |  |  |  |  |  |
| C#C[C@]1(O)CC[C@H]2[C@@H]3CCc4cc(OC)ccc4[C@H]3CC[C@@]21C | 0.5% (inactive) | 1.9% (inactive) | 10.3% (inactive) | 16.1% (inactive) | 45% (inactive) | 110% (active) | 26.6% (inactive) |  |  | inactive | inactive |  |  |  | inactive |  |  |  |  |  |
| CC(C)(C)NC(=O)[C@H]1CC[C@H]2[C@@H]3CC[C@H]4NC(=O)C=C[C@]4(C)[C@H]3CC[C@]12C | 0.6% (inactive) | 5.3% (inactive) | 8.2% (inactive) | 6.1% (inactive) | 5.67% (inactive) | 7.4% (inactive) | -4% (inactive) | inactive |  |  |  |  |  |  |  |  |  |  |  | 11.8 µM (active) |
| CCC(C)n1ncn(-c2ccc(N3CCN(c4ccc(OC[C@H]5CO[C@](Cn6cncn6)(c6ccc(Cl)cc6Cl)O5)cc4)CC3)cc2)c1=O (some centres not stated) | 0.4% (inactive) | 68.8% (active) | 96.5% (active) | 2.2% (inactive) | 75.3% (active) | 112% (active) | 40.6% (inactive) | inactive | inactive | inactive |  | 0.8 (inactive) | 1.27 | 1.01 |  |  |  |  |  |  |
| Oc1ccc(OCc2ccccc2)cc1 | -0.6% (inactive) | -36.6% (inactive) | 0.5% (inactive) | 2.7% (inactive) | -6.37% (inactive) | 5.3% (inactive) | 4.6% (inactive) | inactive | inactive | inactive | inactive | 1.06 (inactive) and 1.09 (inactive) and 0.97 (inactive) | 0.97 and 1.09 and 0.95 | 1.03 and 1.19 and 0.92 | inactive |  |  |  |  |  |
